Out of some 13,000 compounds screened, about 3,200 (25%) showed an effect of 50% or more. This is one part of the list.
tested on: P. falciparum stage V gametocytes; parameters: BacTiter-Glo ATP luminescence viability of purified stage V gametocytes in 384-well plates, per cent inhibition versus DMSO; settings: 48 h, 5 µM; inhibitor

SMILES	% Inhibition [%]
O=c1ccc2ccc(O)c(O)c2o1 [TCMDC-125839]	-8.739
COCCNCc1cccc(-c2ccc(CNC3CCN(Cc4ccccc4)CC3)cc2)c1 [TCMDC-140489]	85.27
CCCCNCC(O)COc1ccccc1-c1ccc(N/N=C/c2cccc3ccccc23)nn1 (stereo not shown) [TCMDC-139416]	102.4
CS(=O)(=O)CCNCc1nc(-c2ccc3c(Nc4ccc(F)c(O)c4)ccnc3c2)cs1 [TCMDC-138437]	-66.48
CC(C)C(=O)NC(Nc1ccc([N+](=O)[O-])cc1)C(Cl)(Cl)Cl (stereo not drawn) [TCMDC-125799]	71.39
O=C(CSc1nc(-c2ccccc2Cl)ns1)Nc1ccc2c(c1)OCO2 [TCMDC-124546]	53.36
COc1cc(SC)c(Br)cc1-c1nc2ccncc2[nH]1 [TCMDC-138164]	-13.77
Cc1cc(-c2cccc(CNCc3ccccc3)c2)ccc1S(=O)(=O)NCCN1CCCC1 [TCMDC-132382]	4
O=C(NNC(=O)c1ccc(CCN2CCC(c3nc(COCC(F)(F)F)c(-c4ccc(F)cc4)o3)CC2)cc1)Nc1ccc(Oc2ccccc2)cc1 [TCMDC-131906]	-12.54
COc1ccc(OC)c(C=CC(=O)NC2CCC(CN3CCC(c4c[nH]c5ccccc45)CC3)CC2)c1 (stereo not drawn) [TCMDC-139893]	103
C[C@H](Nc1nc(C(Oc2ccccc2)c2ccccc2)nc2[nH]ncc12)c1ccccc1 (stereo partly shown) [TCMDC-136553]	53.92
Cc1cc(N[C@@H](Cc2ccccc2)C(=O)NCCc2ccccc2)nc(NCCc2cccs2)n1 [TCMDC-134874]	14.35
COc1ccc2nccc([C@@H](O)CN3CCC(NC(=O)COc4nc(SCc5ccc(F)cc5)nc5c4CCC5)CC3)c2c1 [TCMDC-141132]	-0.4192
C[C@H]1CN(Cc2cccc(-c3cc(CNC(=O)c4cccc(CC5CCN(C)CC5)c4)ccc3F)c2)CCN1C [TCMDC-136349]	103.8
CN(C(=O)C1(c2ccc(Cl)cc2)CC1)C1CCN(CCCCCNC(=O)/C=C/c2ccc(Cl)c(Cl)c2)CC1 [TCMDC-139987]	-12.99
Cc1cccc(C(O)CNc2ccnc(Nc3cccc(-c4csc(C)n4)c3)n2)c1 (stereo not drawn) [TCMDC-136568]	-28.27
COc1cc(-c2nc3ccc(N4CCN(C)CC4)cc3[nH]2)cc(OC)c1OC [TCMDC-124585]	-16.2
CC(C)c1ccc(S(=O)(=O)N(c2ccc3c(c2)OCO3)C2CCN(Cc3ccccc3)C2)cc1 (stereo not drawn) [TCMDC-134099]	-69.31
O=C(NC1CCC(CN2CCC(c3c[nH]c4ccccc34)CC2)CC1)NC12CC3CC(CC(C3)C1)C2 (stereo not shown) [TCMDC-140204]	96.25
O=C(C=Cc1cn(-c2ccccc2)nc1-c1cccs1)N1CCN(c2ccncc2)CC1 [TCMDC-125063]	51.82
CC(C)(C)c1ccc(CN2CCC(CNC(=O)c3cc(-c4ccccc4C(F)(F)F)cs3)C2)cc1 (stereo not shown) [TCMDC-134441]	105.6
CN1CCN(CC(=O)Nc2cccc(-c3ccc(-c4nc5ccc(F)cc5[nH]4)cc3)c2)CC1 [TCMDC-136978]	78.56

SMILES	% Inhibition [%]
O=C(/C=C/c1ccc(Cl)c(Cl)c1)NCCCCCN1CCC(C(=O)Nc2ccc(F)c(Cl)c2)CC1 [TCMDC-136112]	0.5724
CC(=O)Nc1ccc(S(=O)(=O)Nc2ccc(Nc3nc(C)cc(N(C)C)n3)cc2)cc1 [TCMDC-124951]	-47.31
COC(=O)c1ccc2nc(-c3ccc(/C=C/C(=O)NCc4ccc(Cl)c(Cl)c4)cc3)[nH]c2c1 [TCMDC-140447]	71.15
CCCCCCCC1=NN2C(=N)C(=Cc3cc(Br)c(OCc4ccc(F)cc4)c(OCC)c3)C(=O)N=C2S1 [TCMDC-124035]	8.522
CN1CCC=C(C(=O)NCC(C)(C)c2nc(-c3ccc(Cl)c(O)c3)c(-c3ccncc3)[nH]2)C1 [TCMDC-140700]	-7.132
O=C(CCN(Cc1ccco1)c1nc(-c2ccc(F)cc2)nc2ccccc12)NC1CC1 [TCMDC-124785]	-4.08
O=C(NC1CCC(CN2CCC(c3c[nH]c4ccccc34)CC2)CC1)c1ccc(-c2ccccc2[N+](=O)[O-])o1 (stereo not drawn) [TCMDC-140295]	-19.57
COc1ccc(-c2cc(C(=O)Nc3ccc(CCCN(C)Cc4ccc(OC)c(OC)c4)cc3)c3ccccc3n2)cc1 [TCMDC-131848]	47.44
CCc1ccc(-c2nc3cc(NC(=O)c4ccc([N+](=O)[O-])o4)ccc3o2)cc1 [TCMDC-123924]	1.176
O=C(NC1CCC(N2CCC(c3nc4ccccc4s3)CC2)CC1)c1cc2ccccc2[nH]1 (stereo not shown) [TCMDC-132780]	-77.63
OC(CNc1ccnc(Nc2cccc(Cl)c2)n1)c1ccc(C(F)(F)F)cc1 (stereo not shown) [TCMDC-136596]	-49.28
Cc1nn(-c2ccc(Cl)cc2)c2[nH]c(CN3CCN(c4cccc(Cl)c4)CC3)cc(=O)c12 [TCMDC-124869]	23.11
Cc1[nH]c(C)c(-c2ccc(-c3ccc(OC(F)(F)F)cc3)cc2)c(=O)c1Br [TCMDC-134726]	85.61
CSc1ccc(CN2CCC(CNC(=O)c3cc(-c4ccccc4F)cs3)C2)cc1.O=C(O)C(F)(F)F (stereo not shown) [TCMDC-134460]	78.38
CN(Cc1ccccc1)C(=O)CCNS(=O)(=O)c1cc(Br)cnc1N [TCMDC-125445]	18.91
CCc1ccc(O)c(-c2cc(C(=O)Nc3cccnc3)[nH]n2)c1 [TCMDC-125321]	-26.21
CSc1cccc(NC(=O)c2cc3ccccc3oc2=O)c1 [TCMDC-123616]	19.07
N#Cc1ccc(N(CCOC(=O)c2ccccc2)Cc2ccccc2C(F)(F)F)cc1C(F)(F)F [TCMDC-135738]	-18.34
N#CCCN1CCN(Cc2cccc(-c3ccc(-c4nc5ccc(F)cc5[nH]4)cc3)c2)CC1 [TCMDC-133860]	-16.76
O=C(Nc1ccc(OC2CCN(Cc3ccc(F)cc3)CC2)c(Cl)c1)c1ccsc1 [TCMDC-133745]	-5.727
CCOC(=O)C1=C(C)N=c2sc(=Cc3ccccc3O)c(=O)n2C1c1ccc(OC)c2ccccc12 (stereo not shown) [TCMDC-124109]	14.77
